MCF10A rereplic: inducers of DNA re-replication in MCF 10A breast cells; MCF 10A DNA re-replication, Hoechst nuclear intensity, 48 h; Potency, µM (titrated, usually from 46.1 µM), for inactives: top-dose activity, positive = re-replication, usual class: activators; hit rate 2.9% among 350,000; AID 624296; note: % of control where 0% means no effect; nearly all actives have a fitted effect of over 50% in size
SW480 rerep: DNA re-replication induction in SW480 cells. hit rate 1.8% among 340,000. SW480 DNA re-replication, Hoechst DNA content imaging, 48 h. AID 624297. Potency, µM (top dose mostly 46.1 µM), for the others: top-dose re-replication activation, usual class: activators; note: % of control where 0% means no effect; nearly all actives have a fitted effect of over 55% in size
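Readout is total intensity of Hoechst-stained nuclei, excited at 405 nm and collected at 500-530 nm. Compound treatment lasted 48 hr at 37 C in 5% CO2 before staining.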
HT1080 IDH1KD tx: kills HT-1080 cells with IDH1 knockdown; HT-1080 IDH1 knockdown viability, ATP luminescence, 48 h; Potency, µM (series often up to 46.1 µM), without a hit: top-dose activity, negative = toxicity, usual class: cytotoxic; hit rate 2% among 360,000; AID 686971;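 note: 0% = DMSO wells and -100% = cell-free medium wells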
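Knockdown cells (IDH1KD HT-1080) received compounds 2 h after plating at 750 cells/well and were kept 48 h at 37 °C in 5% FBS RPMI. A CellTiter-Glo luminescence read gave % activity for curve fitting.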
HT1080NT lethal: kills 2HG-producing HT-1080-NT fibrosarcoma cells. HT-1080-NT fibrosarcoma viability, CellTiter-Glo ATP luminescence, 48 h. Potency, µM (top dose mostly 46.1 µM), for inactives: at the top dose activity, negative = less viability, most hits filed as cytotoxic. hit rate 1.6% among 360,000. AID 686970;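 note: NT is the 2HG producing partner of a matched IDH1 knockdown line; 0% = DMSO-treated cells and -100% = media-only wells without cells; nearly all actives have a fitted effect of over 55% in size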
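750 cells/well, RPMI + 5% FBS; 2 h settle, compound pin-transfer, 48 h at 37 degrees C. CellTiter-Glo 10 min RT, luminescence. Normalized to DMSO and media-only wells.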
KB-3-1 cytotox: kills parental KB-3-1 adenocarcinoma cells | KB-3-1 viability, CellTiter-Glo ATP luminescence, 72 h | AID 1347075 | hit rate 1.4% among 400,000 | Potency, µM (doses to about 46.1 µM), hits mostly cytotoxic; note: % is set by controls: 0 for no effect and ±100 for the full control effect; nearly all actives have a fitted effect of over 60% in size
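Cells are dispensed, compounds pinned in, plates held at 37 °C for 72 h, then CellTiter-Glo is added and luminescence read after 10 minutes. Cell line: parental KB-3-1 in phenol-red-free DMEM, 10% FBS.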
KB-V1 cytotox: KB-V1 MDR subline cytotoxicity; KB-V1 MDR cells viability, CellTiter-Glo, 72 h; Potency, µM (series often up to 46.1 µM), most hits filed as cytotoxic; hit rate 3.4% among 400,000; AID 1347076; note: % is set by controls: 0 for no effect and ±100 for the full control effect; nearly all actives have a fitted effect of over 60% in size
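In this primary screen, KB-V1 cells overexpressing P-gp are incubated with library compounds (lowest to highest concentration) for 72 h at 37 degrees C before a luminescent ATP viability read.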
An asterisk follows results filed as active; i = inactive; ? = inconclusive; / = no result given; [ ] = remark or other dose. A selection: hits, their analogues and other compounds. The true share with any hit is near 8%. Calls come from the whole dose curve; as a rule, active = well fitted curve in the direction sought with a large enough effect; inconclusive = small, poorly fitted or top-dose-only effect, or another doubt; inactive = no such curve, though single readings can be large; an effect the other way counts as inactive or inconclusive. Potency is the fitted concentration of half-maximal effect.

SMILES	MCF10A rereplic	SW480 rerep	HT1080 IDH1KD tx	HT1080NT lethal	KB-3-1 cytotox	KB-V1 cytotox
CN(Cc1ccc(F)cc1)C(=O)C(c1ccccc1)c1ccccc1	-10%	?	-5%	0%	i	i
COc1ccc(/C=C/c2cc(O)cc(OC3OC(CO)C(O)C(O)C3O)c2)cc1 (stereo unspecified)	-4%	0.18µM*	14%	-5%	i	i
CCCOc1ccc(Br)cc1CSC(=N)N	7%	-13%	?	-28%	8.2µM*	i
Nc1nc(-c2cc(-c3ccccc3)no2)cs1	6%	-15%	-13%	-13%	i	i
CC(C)(C)c1ccc(N=C2SCC(=O)N2Cc2cccs2)cc1	23µM*	?	?	?	i	?
COc1ccc(OC)c(NC(=O)C2(C)CCN2Cc2cccc(OC)c2F)c1 (stereo unspecified)	/	/	-46%	?	i	i
COC(=O)c1ccc(CNCC(O)COc2ccc(-c3ccccc3)cc2)cc1 (stereo unspecified)	?	?	-10%	-15%	i	i
Cc1ccc(NS(=O)(=O)c2ccc3[nH]c4c(c3c2)CCCCCC4)cc1	/	/	/	/	?	i
CCc1ccc2nc(N(CCCN(C)C)C(=O)c3ccc(C(=O)c4ccccc4)cc3)sc2c1	?	17%	?	?	23µM*	i
CCOc1ccc(C(=O)N/N=C(\c2ccccc2)c2ccccn2)cc1	28%	8.2µM*	2.3µM*	?	?	i
CC(=O)c1cccc(Nc2c3c(nc4ccccc24)CCC3)c1	?	5.8µM*	2.6µM*	5.8µM*	1.8µM*	i
Cc1nn2c(=O)cc(COC(=O)COc3ccc(F)cc3)nc2s1	/	/	/	/	i	?
O=C(Nc1nc(-c2ccccc2)c(C(=O)c2ccccc2)s1)c1ccc(S(=O)(=O)N2CCCC2)cc1	?	-106%	-13%	-4%	16µM*	3.7µM*
COc1ccc(-c2noc(CN(C)C(=O)c3ccc4c(c3)OCO4)n2)cc1OC	-2%	-4%	3%	-5%	i	i
COc1ccccc1/C=C/C1(C(=O)NC2CCCC2)CC(=O)N1c1ccc(F)cc1 (stereo unspecified)	?	16µM*	8.2µM*	?	i	?
O=[N+]([O-])c1ccc(/C=[N+](\[O-])[C@@H]2CCCC[C@@H]2/[N+]([O-])=C/c2ccc([N+](=O)[O-])o2)o1	23µM*	2.9µM*	-2%	-20%	?	21µM*
Cc1cc(C)c2c(NC(=S)Nc3ccccc3)n[nH]c2n1	-1%	-3%	15%	0%	i	?
COc1cccc(NC(=O)N2CCc3nc(Nc4cc(Cl)cc(Cl)c4)ncc3C2)c1	/	/	-13%	?	?	i
c1ccc(Cn2c(Cn3c(-c4cnccn4)nc4ccccc43)nc3ccccc32)cc1	/	/	-16%	?	i	9.2µM*
CCN(CC)c1ccc(/C=N/NC(=O)c2cccc(S(=O)(=O)Nc3ccccc3OC)c2)c(O)c1	?	?	?	?	?	i
CCOC(=O)Nc1ccc2c(c1)N(C(=O)CCN(CC)CC)c1ccccc1S2=O (stereo unspecified)	?	6%	26µM*	16µM*	?	i
COc1cc2nc(C3CCC3)n(NC(=O)C3CCC3)c(=O)c2cc1OC	-4%	-3%	10%	12%	i	i
O=C(c1ccc(CS(=O)c2ccccc2Cl)o1)N1CCN(c2ccccc2)CC1 (stereo unspecified)	?	2.6µM*	0.52µM*	?	1µM*	?
O=C(CSc1nc2ccc([N+](=O)[O-])cc2[nH]1)NC1CCCCCC1	?	1%	?	?	?	13µM*
CCOC(=O)c1ccc(S(=O)(=O)Nc2ccccc2-c2nnn(CC)n2)cc1	4%	1%	4%	5%	i	16µM*
SMILES	MCF10A rereplic	SW480 rerep	HT1080 IDH1KD tx	HT1080NT lethal	KB-3-1 cytotox	KB-V1 cytotox
COC(=O)c1ccc(/C=C/c2c(-c3ccsc3)oc3ccc(N4CCOCC4)cc23)cc1	5.8µM*	-4%	0%	2%	?	i
CCOC(=O)c1ccc(-n2c(O)c(/C=N/NC(=O)C3COc4ccccc4O3)c3ccccc3c2=O)cc1 (stereo unspecified)	29%	?	-13%	-13%	i	16µM*
Cc1cc(C)n2nc(C(=O)N/N=C/c3c4ccccc4cc4ccccc34)nc2n1	8.2µM*	?	?	?	i	?
O=C(CN1C(=O)/C(=C\c2ccccc2Br)Oc2ccccc21)NCCCN1CCOCC1	8%	-4%	-6%	-15%	i	i
Cc1cc(C)cc(NC(=O)C(c2ccccc2)N2CCN(CC(=O)NC3CC3)CC2)c1 (stereo unspecified)	4%	4%	-3%	-7%	i	16µM*
N=c1oc2cc(O)ccc2cc1C(=O)Nc1ccc(F)cc1	9.2µM*	8.2µM*	-9%	-2%	?	i
COCCNC(=O)CN(C(=O)Cn1nnc2ccccc21)c1ccccc1	-11%	-1%	8%	9%	i	i
Cc1ccc(-n2nnnc2-c2cnc3cc4c(cc3c2C)OCO4)cc1	2%	-6%	-4%	0%	i	23µM*
COc1ccc(CN2CCN(C(=O)c3ccccc3C(=O)c3ccccc3)CC2)cc1OC	-6%	-4%	-1%	2%	i	16µM*
COC(=O)c1cnc(Nc2nc(C(N)Cc3ccc(Cl)cc3)cs2)nc1C(F)(F)F (stereo unspecified)	/	/	?	?	?	i
O=C(Oc1c(CN2CCOCC2)cc(Cl)c2cccnc12)c1ccccc1	?	8.2µM*	10µM*	?	?	?
CC(=O)Nc1ccc(NC(=O)COC(=O)/C=C/c2ccc3c(c2)OCO3)cc1	3%	-30%	10%	4%[9.24 µM]	i	i
Cc1ccc(SCC(=O)OCC(=O)NCCNC(=O)COC(=O)CSc2ccc(C)c(C)c2)cc1C	13%	-1%	3%	2%	0.0052µM*	i
Cc1ccc(C(=O)Nc2nc3ccc(S(=O)(=O)N4CCCC4)cc3s2)cc1	/	/	/	/	i	i
